Source: PubChem BioAssay (NCI)
Compounds without any hit were thinned out: in the full panel of roughly 83,000, 20% have a hit.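 Values shown are percent growth following 48 h exposure of cells in 96-well plates to a single concentration of compound; below 10 was considered active.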 Activity calls are given as the source filed them.

Assays:
Test in all cases: NCI-60 one-dose screen, 48 h (100 = growth as untreated, 0 = no growth, -100 = all killed)
Conditions in all cases: 10 µM unless noted
[1] = tested on: HCT-15 colon
[2] = tested on: HT29 colon
[3] = tested on: SNB-75 CNS
[4] = tested on: SNB-19 CNS
[5] = tested on: U251 CNS
[6] = tested on: PC-3 prostate
[7] = tested on: SK-MEL-5 melanoma
[8] = tested on: UACC-62 melanoma
[9] = tested on: LOX IMVI melanoma
[10] = tested on: SK-MEL-28 melanoma

Measured: growth

O=C1OC(c2ccc(-c3ccccc3)cc2)=C/C1=C/c1c2ccccc2cc2ccccc12
inactive: [1] 74.8% | [2] 103% | [3] 78.7% | [4] 94.1% | [5] 98% | [6] 98.5% | [7] 104% | [8] 99.3% | [9] 95.8% | [10] 87.7%

COc1ccc(C(=O)c2no[n+]([O-])c2C(=O)c2ccc(OC)cc2)cc1
active: [3] -99.3% | [6] -37.7% | [9] -69.2%
inactive: [1] 20.1% | [2] 10.1% | [4] 97.7% | [5] 35.9% | [7] 85.5% | [8] 78.9% | [10] 109%

CCCCCCCCc1ccc(CCC(N)(CO)CO)cc1
inactive: [3] 57.6% | [4] 52.5% | [6] 37.1% | [7] 90.7% | [8] 86.2% | [10] 92.8%
active: [1] -10% | [2] -83.4% | [5] -85.2% | [9] -54%

c1cc(C2CCCCC2)ccc1OCCCCCCN1CCNCC1
inactive: [3] 31.2% | [4] 57.6% | [6] 27.5% | [7] 34.4% | [8] 70.3% | [10] 60.1%
active: [1] -64.5% | [2] 4.38% | [5] -8.72% | [9] -90.5%

Cc1ccc(CC(=O)O)c(C)c1
inactive: [1] 103% | [2] 97.2% | [3] 92.1% | [4] 102% | [5] 99.3% | [6] 98.3% | [7] 106% | [8] 98.8% | [9] 98% | [10] 113%

COc1ccccc1C(=O)Nc1cccc(-c2cc(=O)c3c(OC)c(OC)c(OC)cc3o2)c1
inactive: [1] 41.5% | [2] 24.6% | [3] 83.2% | [4] 36.2% | [5] 39% | [6] 30% | [7] 25% | [8] 43.1% | [9] 35.4% | [10] 56%

CC(C)(C)c1ccc([I+]c2ccc(C(C)(C)C)cc2)cc1
active: [5] 3.28% | [6] 0.197% | [7] -94.7% | [8] -42.2% | [9] -88% | [10] 6.31%
inactive: [1] 69.4% | [2] 11% | [3] 18.7% | [4] 13.8%

CC(=O)OCC(=O)[C@@]1(O)[C@H](C)C[C@H]2[C@@H]3C=C(C)C4=Cc5c(cnn5-c5ccc(F)cc5)C[C@]4(C)[C@H]3[C@@H](O)C[C@@]21C
active: [1] -11.1% | [2] -43.4% | [3] 6.75% | [5] 9.65% | [7] -47.3% | [8] -9.5% | [9] 1.77%
inactive: [4] 25.9% | [6] 12% | [10] 34.5%

COc1cc([C@@H]2c3cc4c(cc3[C@H](O)[C@H]3COC[C@@H]23)OCO4)cc(OC)c1OC
inactive: [1] 59.1% | [2] 79.1% | [3] 58% | [4] 76.9% | [5] 77.4% | [6] 63.8% | [7] 51% | [8] 42.7% | [9] 75.7% | [10] 69.4%

CCS(=O)(=O)OCCO[C@H]1Cc2cc3ccc(=O)oc3cc2OC1(C)C
inactive: [1] 109% | [2] 101% | [3] 101% | [4] 105% | [5] 96.7% | [6] 101% | [7] 101% | [8] 102% | [9] 109% | [10] 116%

Cc1ccc(S(=O)(=O)N/N=C2\CC3CCC2C3)cc1 (stereo not given)
inactive: [1] 96% | [2] 108% | [3] 85.7% | [4] 101% | [5] 96.8% | [6] 95.8% | [7] 99.8% | [8] 103% | [9] 103% | [10] 109%

NCCCOc1cc(Cl)ccc1NC(=O)c1cc2ccccc2cc1OCCCN
active: [1] 4.32% | [2] -91.3% | [3] -90.9% | [5] -93.2% | [6] -76.3% | [7] -86.4% | [9] -81.3% | [10] -96.5%
inactive: [4] 34% | [8] 26.4%

C/C=C(/C)C(=O)OC1C=C(CO)C(=O)C(OC(=O)/C(C)=C\C)C1C(C)C (stereo not given)
active: [1] -49.3% | [2] -65.6% | [3] -43.4% | [4] -54% | [5] -73.8% | [6] -54.1% | [7] -99.3% | [8] -84.7% | [9] -92.5% | [10] -92.6%

O=C(/C=C1\C(=O)N(Cc2ccccc2)c2ccccc21)c1ccc(OCCN2CCCCC2)cc1
inactive: [3] 78.7% | [4] 88.1% | [5] 50.7% | [6] 56.9% | [7] 94.9% | [8] 69.5% | [10] 96.9%
active: [1] -49.9% | [2] -58% | [9] -37.2%

Oc1ccccc1/C=N/N=C/c1c(O)ccc2ccccc12
inactive: [1] 70.1% | [2] 100% | [3] 94.2% | [4] 99.4% | [5] 93.2% | [6] 83.8% | [7] 93.1% | [8] 84.4% | [9] 85.2% | [10] 101%

COc1cc2c(cc1OC)C(Cc1cc(OC)c(OC)cc1[N+](=O)[O-])=NCC2
inactive: [1] 95.8% | [2] 50.9% | [3] 88.2% | [4] 94.3% | [5] 77.4% | [6] 69.2% | [7] 93.6% | [8] 83.7% | [9] 75.1% | [10] 92.7%

COc1ccc(Cn2cc3c(c2-c2ccccc2)CCc2cnoc2-3)cc1N
inactive: [1] 20% | [2] 10.5% | [3] 29.1% | [4] 44.5% | [5] 24.8% | [6] 23.7% | [8] 42.4% | [9] 31.4% | [10] 63.6%
active: [7] 8.52%

COC(=O)Nc1nc2ccc(C(=O)c3ccccc3N(C)C3COC3)cc2[nH]1
inactive: [1] 23.5% | [3] 16.4% | [4] 37.8% | [5] 21.4% | [6] 23% | [7] 22.6% | [8] 27% | [9] 30.8% | [10] 63.6%
active: [2] 9.07%

CCOP1(=O)CC(C)=C(Cl)C(P(=O)(O)O)C1 (stereo not given)
inactive: [1] 98.3% | [2] 104% | [3] 82.4% | [4] 106% | [5] 99.7% | [6] 95.6% | [7] 109% | [8] 95.5% | [9] 94.1% | [10] 93.7%

COc1cccc2c1n([O-])c1cccc(OC)c1[n+]2=O
inactive: [1] 87.6% | [2] 73.5% | [3] 87% | [4] 80.4% | [5] 80% | [6] 57.8% | [7] 72.6% | [8] 84.5% | [9] 64.8% | [10] 72.1%

O=C1C(Cl)=C(Nc2ccc(Nc3ccccc3)c(NC3=C(Cl)C(=O)c4ccccc4C3=O)c2)C(=O)c2ccccc21
inactive: [1] 56.2% | [2] 66.4% | [3] 81.3% | [4] 52.3% | [5] 33.5% | [6] 48% | [7] 90.9% | [8] 39.4% | [9] 63.3% | [10] 113%

C[C@]12C=CC(=O)C=C1[C@@H](F)C[C@@H]1[C@@H]2[C@@H](O)C[C@@]2(C)[C@H]1CC[C@]2(O)C(=O)CO
inactive: [1] 108% | [2] 103% | [3] 145% | [4] 96.2% | [5] 108% | [6] 97.1% | [7] 120% | [8] 110% | [9] 103% | [10] 124%

COc1ccc(-n2nnnc2-c2cn[nH]c2C(F)(F)F)cc1
inactive: [1] 110% | [2] 93.1% | [3] 102% | [4] 101% | [5] 94.8% | [6] 105% | [7] 94.4% | [8] 83.6% | [9] 95.6% | [10] 96.2%

CC(C)CCCCCOC(=O)c1ccccc1SSc1ccccc1C(=O)OCCCCCC(C)C
inactive: [1] 104% | [2] 122% | [3] 87.2% | [4] 103% | [5] 110% | [6] 88.6% | [7] 96.2% | [8] 96.2% | [9] 100% | [10] 114%

COc1cc(Cn2ccc3c2-c2oncc2CC3)cc(OC)c1
inactive: [1] 27.2% | [2] 14.9% | [4] 43.7% | [5] 42.4% | [6] 57.9% | [7] 13.9% | [8] 38.3% | [9] 40.1% | [10] 48.9%
active: [3] -16%

C[C@@H](c1ccc2c(c1)[nH]c1ccc(Cl)cc12)c1nc2ccccc2[nH]1
inactive: [1] 96% | [2] 98% | [3] 62.4% | [4] 92% | [5] 98.4% | [6] 91.3% | [7] 95.3% | [8] 85.9% | [9] 88.2% | [10] 112%

CCOC(=O)NNc1[nH]c(-c2ccc(OC)cc2)cc1C#N
inactive: [1] 107% | [2] 132% | [3] 124% | [4] 98.6% | [5] 98.2% | [6] 99% | [7] 88.9% | [8] 76.1% | [9] 91.6% | [10] 182%

COc1cc(CNC(=O)CCCC/C=C/C(C)C)ccc1OCc1nnc(Nc2ccccc2F)o1
inactive: [1] 90.1% | [2] 89.9% | [3] 57.8% | [4] 58.6% | [5] 84% | [6] 72.5% | [7] 86.6% | [8] 65.5% | [9] 83.4% | [10] 85.2%
